Compounds with a hit are over-represented: about 2.3% of the library has one in this group of screens.
UBC13 inh: UBC13 polyubiquitin chain formation inhibitors, primary screen, biochemical, TR-FRET, uHTS. inhibition, % at 20 µM. hit rate 0.47% among 330,000. AID 485273, 2010; in the data active = inhibition above about 45%, passing the limit was not always enough
Target sequence (P61088 whole entry, looked up): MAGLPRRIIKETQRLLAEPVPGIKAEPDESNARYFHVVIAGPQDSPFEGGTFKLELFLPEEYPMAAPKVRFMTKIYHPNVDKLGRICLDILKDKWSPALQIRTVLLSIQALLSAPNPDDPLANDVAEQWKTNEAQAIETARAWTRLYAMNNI
MEKK3 PB1 HTS: modulators of MEKK3-MEK5 PB1 binding, primary screen, biochemical, wildtype MEKK3, multiplex bead flow cytometry, Alexa488-MEK5; Mitogen-activated protein kinase kinase kinase 3 (Homo sapiens), Q99759; bead-based flow cytometry, Alexa488-MEK5 binding to MEKK3; actives lie on both sides; 0 = blocked by unlabeled MEK5, 100 = vehicle; binding response (% of control), % at 10 µM; hit rate 1.4% among 290,000; AID 1529, 2009;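 active = binding response more than 3 SD above or below the average of its plate-row segment, actives on both sides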;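 note: Alexa488 bead fluorescence after subtracting the streptavidin-only scavenger bead signal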
MEKK2wt PB1 HTS: modulators of MEK5 binding to wildtype MEKK2, primary screen, biochemical, multiplex bead flow cytometry, Alexa488-MEK5 | Mitogen-activated protein kinase kinase kinase 2 (Homo sapiens), Q9Y2U5 | Alexa488-MEK5 binding to MEKK2 WT; actives lie on both sides | binding response (% of control), % at 10 µM | hit rate 1.1% among 290,000 | AID 1531, 2009; in the data active = binding response below about 67% or above about 130%
MEKK2 mut-MEK5: MEK5 binding signal on mutant MEKK2 PB1, primary screen, biochemical, multiplex bead flow cytometry, Alexa488-MEK5 | Alexa488-MEK5 binding to MEKK2 mutant | percent response, % at 10 µM | hit rate 0.35% among 290,000 | AID 1530, 2009; in the data active = percent response above about 24%, passing the limit was not always enough
MEKK2wt confirm: modulators of MEK5 binding to wildtype MEKK2, confirmation, biochemical, single concentration, multiplex bead flow cytometry; binding response (% of control), % at 10 µM; shares compounds with MEKK3 PB1 HTS; Alexa488-MEK5 binding to MEKK2 WT; actives lie on both sides; hit rate 2.4% among 5,900; in the data active = binding response below about 16% or above about 210%; inactive = in between
MEKK2mut-MEK5: mutant MEKK2 PB1-MEK5 binding signal retest – biochemical, single concentration, multiplex bead flow cytometry, confirmation. percent response, % at 10 µM. hit rate 2% among 5,900. shares compounds with MEKK3 PB1 HTS. Alexa488-MEK5 binding to MEKK2 mutant; in the data active = percent response mostly above about 71%, no sharp cut-off; inactive = mostly below about 38%;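 note: higher means compound restores mutant binding toward wildtype level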
MEKK3 confirm: MEKK3 wild-type PB1 binding to MEK5, inhibitors, confirmation, biochemical, bead multiplex flow cytometry, single concentration, wildtype | shares compounds with MEKK3 PB1 HTS | Alexa488-MEK5 binding to MEKK3; active compounds read low | binding response (% of control), % at 10 µM | hit rate 1.8% among 5,900 | AID 1894, 2009;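 active = binding response below 72% of control, or above a set upper limit, though filed actives all read lower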;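 note: lower values mean stronger disruption of MEK5 binding to MEKK3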
Casp3 counter: CASP3 inhibitor validation, counterassay for project on UBE2N polyubiquitination blockers, biochemical, one dose. hit rate 4% among 1,400. inhibition, % at 20 µM. shares compounds with UBC13 inh. AID 488856, 2010. Recombinant caspase-3, Caspase-Glo 3/7 luminescence, 60 min;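 active = mean inhibition across replicates above about 26%, limit read from the data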
Target sequence (P42574 whole entry, looked up): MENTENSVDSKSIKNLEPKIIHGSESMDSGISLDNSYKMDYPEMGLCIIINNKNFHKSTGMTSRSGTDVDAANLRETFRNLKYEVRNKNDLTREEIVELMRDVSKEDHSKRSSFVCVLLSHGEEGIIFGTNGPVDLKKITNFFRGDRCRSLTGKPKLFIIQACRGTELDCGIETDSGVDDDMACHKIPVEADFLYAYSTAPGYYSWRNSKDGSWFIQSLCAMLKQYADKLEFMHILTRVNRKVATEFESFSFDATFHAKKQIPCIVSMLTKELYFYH
UBC13 conf: UBC13 polyubiquitination inhibitors, single-point retest, confirmation, biochemical, TR-FRET, single concentration; shares compounds with UBC13 inh; inhibition, % at 10 µM; hit rate 68% among 1,400; in the data active = inhibition above about 45%
Hits are given with their value; . = inactive; / = no result shown; ! = not confirmed by another sample; [ ] = another dose, or the depositor's remark.

SMILES	UBC13 inh	MEKK3 PB1 HTS	MEKK2wt PB1 HTS	MEKK2 mut-MEK5	MEKK2wt confirm	MEKK2mut-MEK5	MEKK3 confirm	Casp3 counter	UBC13 conf
CSc1ccc2c(c1)C(N1CCN(C)CC1)Cc1ccccc1S2 (centres undefined)	51.6!	.	150.0	.	.	.	.	.	.
CCCCCCCCCCOC(=O)Cn1c(COc2ccc(Cl)cc2)[n+](C)c2ccccc21	99.8	.	349.0	101.0	.	.	.	.	89.3
COc1ccccc1CNC(=O)[C@@H]1CCCN1S(=O)(=O)c1ccccc1F	.	.	.	.	/	/	/	/	/
Cc1cccc(NC(=O)C2CCN(S(C)(=O)=O)CC2)c1C	.	.	.	.	/	/	/	/	/
O=C1CC(=C(c2ccccc2)c2ccccc2)C(=O)N1CCCN1CCN(c2cccc(Cl)c2)CC1	.	.	.	.	/	/	/	/	/
COc1cc(CNCCc2c[nH]c3ccccc23)ccc1OCc1ccccc1F	47.1	.	244.0	60.0	.	73.0	.	.	.
CN(C)CCCN(C(=O)c1ccc(S(=O)(=O)N2CCCC2)cc1)c1nc2ccc(Br)cc2s1	70.5	.	181.0	30.0	234.0	112.0	.	.	97.4
CCc1cc2ccccc2nc1SCC(=O)Nc1cc(OC)c(OC)cc1C(=O)O	.	.	.	.	/	/	/	/	/
COc1cc2c3nnc(-c4ccc(F)cc4)c-3cn(Cc3ccc(C)cc3)c2cc1OC	48.7	.	179.0	50.0	.	74.0	.	.	.
CC[C@@H](C)[C@H](CNC)NC[C@@H](Cc1cccc2ccccc12)NCCc1cccc(C(F)(F)F)c1	59.9	.	318.0	74.0	247.0	101.0	.	.	100.4
Cc1ccccc1OCc1n(CC(=O)OC2CC(C)CCC2C(C)C)c2ccccc2[n+]1C (centres undefined)	55.4	.	159.0	.	.	.	.	.	97.6
CCCCCCCCCCCCCCCC(O)C(N)CO (centres undefined)	111.1	.	220.0	38.0	.	.	.	.	101.0
O=C(Nc1cccc(S(=O)(=O)N2CCOCC2)c1)C1CCCCN1S(=O)(=O)c1ccccc1 (centres undefined)	.	/	/	/	/	/	/	/	/
O=C1N=C(N2CCN(c3ccccc3)CC2)S/C1=C\c1cn[nH]c1-c1ccccc1	.	.	.	.	/	/	/	/	/
CCCCCCCCCCOC(=O)Cn1c(COc2ccc(OC)cc2)[n+](C)c2ccccc21	62.8	.	256.0	80.0	266.0	79.0	.	.	80.9
COc1cc(-c2nc(C(=O)NC3CCN(Cc4ccccc4)CC3)cc3c2[nH]c2ccccc23)cc(OC)c1OC	55.8	.	147.0	.	.	.	.	.	48.9
O=C(Oc1ccc(OC(=O)c2ccco2)c(S(=O)(=O)c2ccc(Br)cc2)c1)c1ccco1	.	.	.	.	/	/	/	/	/
Cc1cccc(C)c1NC(=O)CSc1nc2[nH]c(=O)cc(O)c2s1	.	/	/	/	/	/	/	/	/
CCCC[C@@H](CNC)NC[C@H](NCCCCC1CCCCC1)C(C)C	66.2	.	.	30.0	.	.	.	.	45.3
CN(C)c1ccc(/C=C2\SC(=O)N(CC(O)Cn3c4ccccc4c4ccccc43)C2=O)cc1 (centres undefined)	.	.	.	.	/	/	/	/	/
O=Nc1c(O)[nH]c2c(F)cccc12	.	.	.	.	/	/	/	/	/
Cc1ccc2cc(CCNC(=O)CCCc3ccccc3)c(=O)[nH]c2c1C	.	.	.	.	/	/	/	/	/
COc1ccc(S(=O)(=O)NCc2ccco2)cc1NC(=O)c1ccccc1	.	.	.	.	/	/	/	/	/
CNc1ccc(C(=O)N2CCN(S(=O)(=O)c3ccc4c(c3)OCCCO4)CC2)cc1[N+](=O)[O-]	.	.	.	.	/	/	/	/	/
Cc1cc(N2C(=O)C(O)=C(C(=O)c3ccc(C)o3)C2c2ccc([N+](=O)[O-])cc2)no1 (centres undefined)	.	.	.	.	/	/	/	/	/
SMILES	UBC13 inh	MEKK3 PB1 HTS	MEKK2wt PB1 HTS	MEKK2 mut-MEK5	MEKK2wt confirm	MEKK2mut-MEK5	MEKK3 confirm	Casp3 counter	UBC13 conf
O=C1C2CCCN2C(=S)N1c1ccc(Cl)cc1 (centres undefined)	.	.	.	.	/	/	/	/	/
CCOc1cccc2sc(N(CCCN(C)C)C(=O)c3ccc(S(=O)(=O)N4CCc5ccccc5C4)cc3)nc12	90.8	.	200.0	49.0	305.0	126.0	.	.	110.5
CCCC(=O)Nc1ccc(C2C(=O)c3ccccc3C2=O)cc1	.	.	.	.	/	/	/	/	/
Cc1ccc(C)c(-n2c(SCC(=O)Nc3nonc3C)nnc2-c2ccoc2C)c1	.	.	.	.	/	/	/	/	/
Cc1cc(Nc2ccccc2)nc(NCc2ccccc2)n1	45.7	.	167.0	67.0	.	.	.	.	49.6
C#CCOCCOCCOCCNc1nc(N2CCN(C(=O)[C@H]([C@@H](C)CC)n3cc([C@@H](N)Cc4ccc(O)cc4)nn3)CC2)nc(N2CCN(C(=O)[C@H]([C@@H](C)CC)n3cc([C@@H](N)CC(C)C)nn3)CC2)n1	68.4	.	139.0	.	.	.	.	.	.
COc1cccc2sc(N(CCCN(C)C)C(=O)c3sc4ccccc4c3Cl)nc12	45.4	.	211.0	63.0	.	.	.	.	68.7
